Inconclusive results are not listed. The source made the active and inactive calls. Calls follow the shape of the dose curve; as a rule, active = well fitted inhibition curve with a large enough effect; inconclusive = small, poorly fitted or top-dose-only effect; inactive = no such curve, though single readings can be large or run the other way.
Experiment: Confirmation assay for measurement of the activity of small molecule inhibitors on Zika virus induced Caspase-3 activity in human iPSC derived neural progenitor cells (hNPCs)
Settings: hNPC ZIKV-induced caspase-3/7, Caspase-Glo luminescence, 6 h; series mostly up to 46.1 µM
Text: National Center for Advancing Translational Sciences [NCATS] Johns Hopkins University School of Medicine Florida State University Assay Overview: Increase in the Caspase-3 activity indicates an activation of apoptosis cell death pathway caused by Zika virus infection in certain types of neuronal cells including human neural progenitor cells (hNPCs), astrocytes, and astrocytoma cell line (SNB-19). This cell-based caspase-3 activity assay measures the increased caspase-3 activity in the human iPSC derived neural progenitor cells (hNPCs) after a 6-hour Zika virus infection with a luminescence readout. A decrease in the luminescence signal in this assay by small molecule treatment indicates an inhibitory effect of that small molecule on the Zika virus induced caspase-3 activity that may correlate with its effect on reduction of Zika virus caused cell death.
Assay Protocol Summary: The medium for hNPCs consists of DMEM/F12, N2 supplement (ThermoFisher, Cat.# 17502048), NEAA (ThermoFisher, Cat. # 11140050), 2 ug/ml heparin, 2 uM cyclopamine, and B27 (ThermoFisher, Cat. # 17504044). A Caspase-Glo 3/7 assay kit (catalog number G8092; Promega, Madison, WI) was used to detect caspase-3 activity induced by Zika virus infection in human cells. The reagent mixture was reconstituted as described in the protocol from the manufacturer. Polystyrene tissue culture treated and PDL coated white plates were obtained from Greiner Bio-One (Monroe, NC). Cells were seeded in 384- or 1536-well assay plates and cultured at 37 C with 5% CO2 for 16 to 20 hours. The typical cell seeding density in the 1536-well plate assay is 350 cells/well in 3 ul medium for hNPCs in tissue culture treated plates. Compounds were added to cells and incubated for one hour before addition of ZIKV solution to cells (2 FFU/cell). After incubation at 37 C with 5% CO2 for 6 hours, the reagent mixture of Caspase-Glo 3/7 assay kit was added to each well, followed by incubation at room temperature for 30 minutes. The luminescence intensity of the assay plates was measured using a ViewLux plate reader (PerkinElmer). Data were normalized by using the cell-containing wells without ZIKV as a negative control (0% induction of caspase 3/7 activity) and wells containing ZIKV infected cells (Caspase-3 activity induced) as a positive control (100% induction of caspase 3 activity). The percentage inhibitions of the increased Caspase-3 activity by small molecule inhibitors were then calculated.

Potency, inactive:
Cc1c(NC(=O)c2ccc(C(C)(C)C)cc2)cccc1-c1cn(C)c(=O)c(Nc2ccc(C(=O)N3CCOCC3)cc2)n1, C[C@@H]1CCN(C(=O)CC#N)C[C@H]1N(C)c1ncnc2[nH]ccc12, O=c1oc2cc(O)ccc2s1, O=C(O)[C@H](CC(=O)N1C[C@@H]2CCCC[C@H]2C1)Cc1ccccc1, CC=CC[C@@H](C)C(=O)[C@H]1C(=O)N[C@@H](C(C)C)C(=O)N(C)CC(=O)N(C)[C@@H](CC(C)C)C(=O)N[C@@H](C(C)C)C(=O)N(C)[C@@H](CC(C)C)C(=O)N[C@@H](C)C(=O)N[C@H](C)C(=O)N(C)[C@@H](CC(C)C)C(=O)N(C)[C@@H](CC(C)C)C(=O)N(C)[C@@H](C(C)C)C(=O)N1C, Nc1ccc(O)c(C(=O)O)c1, CC[C@]1(O)C[C@H]2CN(CCc3c([nH]c4ccccc34)[C@@](C(=O)OC)(c3cc4c(cc3OC)N(C=O)[C@H]3[C@@](O)(C(=O)OC)[C@H](OC(C)=O)[C@]5(CC)C=CCN6CC[C@]43[C@@H]65)C2)C1, Cc1ccc(C(=O)c2ccc(CC(=O)O)n2C)cc1, O=C(O)Cc1ccc(-c2ccccc2)cc1, CCCCCNC(=O)N1CCC(CN(Cc2ccc(Cl)cc2)Cc2ccc([N+](=O)[O-])s2)C1 (stereo not given), CC(C)(C)OC(=O)CN(Cc1ccc(Cl)cc1)Cc1ccc([N+](=O)[O-])s1, Nc1ncnc2c1ncn2[C@@H]1O[C@@H](CO)[C@H](O)[C@H]1O, CC1=C(CO)C(=O)O[C@@H]([C@@H](C)[C@H]2CC[C@H]3[C@@H]4C[C@H]5O[C@]56[C@@H](O)C=CC(=O)[C@]6(C)[C@@H]4CC[C@]23C)C1, CCCCCCCCCCCC(=O)[O][Sn]([CH2]CCC)([CH2]CCC)[O]C(=O)CCCCCCCCCCC, CC1(C)Cc2c(sc(NC(=S)NC(=O)c3ccccc3)c2C(=O)O)CO1, CC[C@@]1(O)C[C@H](O[C@H]2C[C@H](N(C)C)[C@H](O[C@H]3C[C@H](O)[C@H](O[C@H]4CCC(=O)[C@H](C)O4)[C@H](C)O3)[C@H](C)O2)c2c(cc3c(c2O)C(=O)c2c(O)cccc2C3=O)[C@@H]1C(=O)OC, NC1CCC(Nc2nc(Nc3ccc(C(=O)N4CCCCC4)cc3)c3ncn(-c4cccc(F)c4)c3n2)CC1 (stereo not given), C[C@@H](N)c1ccc(C(=O)Nc2ccnc3[nH]ccc23)cc1, COc1ccnc2c1CCCCC2S(=O)c1nc2ccccc2[nH]1 (stereo not given), N#CC1(c2ccc(NC(=O)c3cccnc3NCc3ccncc3)cc2)CCCC1, CCN1/C(=C/C=C/c2sc3ccccc3[n+]2CC)Sc2ccccc21, CC(=NNC(=S)N1CCC1)c1ccccn1

Potency, active:
C[C@H](NC(=O)C(=O)Nc1ccccc1C(C)(C)C)C(=O)N[C@@H](CC(=O)O)C(=O)COc1c(F)c(F)cc(F)c1F 0.245 µM, C/C(=N\O)c1ccc(OCC(=O)N2CCCCC2)cc1 7.74 µM, O=C(Nc1ccc([N+](=O)[O-])cc1Cl)c1cc(Cl)ccc1O 1.73 µM, CC(C)Oc1ccc2c(=O)c(-c3ccccc3)coc2c1 6.15 µM, Cc1cccc(/C=C/c2ccccc2)n1 8.69 µM, Oc1cc(O)cc(/C=C/c2ccc(O)c(O)c2)c1 4.89 µM, Nc1ccc2c(c1)CN1C(=O)c3ccccc3C1=N2 1.9 µM, Cc1cc(O)c2c(c1)C(=O)c1cc(O)cc(O)c1C2=O 1.95 µM, O=C(/C=C/c1ccc(O)cc1)c1ccc(O)cc1O 1.73 µM, COc1ccc2nc(NC(=O)Nc3ccccc3)sc2c1 8.69 µM, Nc1ccc(-c2ccc3ccccc3n2)cc1 3.88 µM, Cc1ccc(O)c(-n2nc3ccccc3n2)c1 4.35 µM, O=C1NC(=O)C(=Cc2ccc(-c3ccc(F)cc3)o2)S1 9.75 µM, Cc1nc(-c2ccc(OCC(C)C)c(C#N)c2)sc1C(=O)O 3.88 µM, O=C(O)CCC(=O)c1ccc(-c2ccccc2)cc1 19.5 µM, O=C(O)[C@@H](c1ccc(OCc2ccc3ccccc3n2)cc1)C1CCCC1 6.9 µM, O=C(c1ccccc1)c1ccc2n1CCC2C(=O)O (stereo not given) 13.8 µM, COCCn1c2c([n+](Cc3cnccn3)c1C)C(=O)c1ccccc1C2=O 6.15 µM

From PubChem BioAssay AID1224855 (National Center for Advancing Translational Sciences (NCATS), 2016)
